Source: PubChem BioAssay
Values joined by “and” are separate entries in the source; they are usually repeats but may differ in a detail not shown here. Equal values may be shown once. For part of these data: Potency and affinity values are given separately. Active and inactive are the calls of the source. Unless noted, how the calls were made is not given here.

Assays:
[1] = polyglutamine-triggered caspase-3 activation inhibitors, cell-based (AID 1583); settings: polyglutamine-induced caspase-3 activation, cell assay; stronger effect = higher value;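 tested at 10 µM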
[2] = suppressors of polyQ aggregation in yeast, 75Q-TubU reporter (AID 1593); settings: Yeast 75Q polyglutamine aggregation reporter
[3] = rescue of polyQ-huntingtin neuronal dysfunction in worms, whole organism, C. elegans mechanosensory neurons, N-terminal huntingtin (AID 1599); settings: touch response, stronger effect = higher value
[4] = inhibitors of mitochondrial cytochrome c release, biochemical, purified mitochondria (AID 1603); settings: stronger effect = lower value;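 further: mouse liver mitochondria challenged with calcium chloride; signal normalized to the plate average as 100%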
[5] = inhibitors of polyQ protein aggregation (AID 1604); settings: polyglutamine-induced protein aggregation inhibition assay; stronger effect = higher value; tested at 2.5 µM
[6] = enhancers of glutamate uptake in motor neurons, MN-1 cell line (AID 1612); settings: MN-1 motor neuron cells, stronger effect = higher value;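 further: tested at 1 µM final; 0% = mean of DMSO vehicle wells on each plate; positive means more glutamate uptake than control and negative means less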
[7] = suppressors of polyglutamine aggregation in yeast, 75Q-TubH (AID 1616); settings: S. cerevisiae 75Q-TubH polyglutamine aggregation suppression; stronger effect = higher value
[8] = Cy5 fluorescence interference with SSB-bound oligo, artefact control for HCV NS3 helicase inhibitor project, biochemical, NIH Clinical Collection, E. coli SSB (AID 743268)
[9] = system: Hepatitis C virus NS3 helicase; assay: HCV NS3 helicase inhibitors, primary screen, biochemical, fluorescence polarization, NIH Clinical Collection (AID 743270); settings: NS3 helicase binding to Cy5-dT15 DNA, stronger effect = higher value, concentration not given here
[10] = target: Single-stranded DNA-binding protein (Escherichia coli (strain K12)) (UniProt P0AGE0); assay: E. coli SSB displacement from DNA, counter-screen for HCV NS3 helicase inhibitor project, biochemical, fluorescence polarization, NIH Clinical Collection (AID 743271; in the data active means inhibition above about 28%); settings: stronger effect = higher value, concentration not given here
[11] = fluorescence interference in NS3h assay format, artefact control for HCV NS3 helicase inhibitor project, biochemical, NIH Clinical Collection (AID 743272); settings: fluorescence interference counterscreen, stronger effect = lower value;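 further: HCV NS3 helicase with a Cy5 labelled single stranded DNA probe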
[12] = modulation of C. elegans fzo-1 (AID 1259413);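 further: fzo-1 mutant C. elegans worms in liquid wells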; settings: C. elegans fzo-1 modulator screen, mean read-out; stronger effect = higher value
[13] = target: NAD(+) hydrolase SARM1 (Homo sapiens) (UniProt Q6SZW1); assay: SARM1 TIR NADase inhibitors, cell lysate, NAD-Glo luminescence (AID 1508614;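 active means compound whose remaining NAD level is above about 45 nM, limit read from the data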); settings: SAM-TIR HEK293T lysate NADase, at 1 µM, stronger effect = higher value
[14] = target: Mitogen-activated protein kinase 7 (Homo sapiens) (UniProt Q13164); assay: ERK5 transactivation activators in reporter cells, primary screen, cell-based, HTS (AID 1508626;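 active means luciferase signal above three times the same-plate solvent-only control wells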;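 further: luciferase driven by Gal4-ERK5 fusion binding five Gal4 sites before minimal TATA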); settings: HeLa Gal4-ERK5 transactivation, 18 h, at 5 µM, stronger effect = higher value
[15] = viability rescue of complex I mutant cybrids, primary screen, cell-based, galactose medium, ATP luminescence (AID 1645843;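 active means z-score of at least 1.8 in each of two replicates, scored against plate mean and spread of sample wells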;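 further: positive z means more ATP and so rescue of galactose-driven cybrid death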); settings: complex I mutant cybrid cells, 72 h, stronger effect = higher value
R275C/beta2Delta = assay: modulators of BK channel variants, profiling panel, selectivity assay, cell-based, U2OS BacMam, thallium flux, beta subunits (AID 1259406;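 active means thallium flux through the channel raised or lowered by more than 3 SD from vehicle-only wells, actives on both sides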;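 further: initial slope of Thallos dye fluorescence rise after thallium is added; log ratio against the mean of 0.3% DMSO vehicle wells on the same plate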); settings: at 30 µM
R275C/beta4 = assay: as above; settings: at 30 µM
R275C/Slo1WT/beta2 = assay: as above; settings: at 30 µM
[16] = hESC survival regulators, cell-based (AID 493140); settings: human embryonic stem cell survival screen; stronger effect = higher value;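 further: cells exposed to compounds for four days before counting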

NAD(+) hydrolase SARM1 (Homo sapiens), sequence (Q6SZW1 whole entry, looked up, the tested form may be a part): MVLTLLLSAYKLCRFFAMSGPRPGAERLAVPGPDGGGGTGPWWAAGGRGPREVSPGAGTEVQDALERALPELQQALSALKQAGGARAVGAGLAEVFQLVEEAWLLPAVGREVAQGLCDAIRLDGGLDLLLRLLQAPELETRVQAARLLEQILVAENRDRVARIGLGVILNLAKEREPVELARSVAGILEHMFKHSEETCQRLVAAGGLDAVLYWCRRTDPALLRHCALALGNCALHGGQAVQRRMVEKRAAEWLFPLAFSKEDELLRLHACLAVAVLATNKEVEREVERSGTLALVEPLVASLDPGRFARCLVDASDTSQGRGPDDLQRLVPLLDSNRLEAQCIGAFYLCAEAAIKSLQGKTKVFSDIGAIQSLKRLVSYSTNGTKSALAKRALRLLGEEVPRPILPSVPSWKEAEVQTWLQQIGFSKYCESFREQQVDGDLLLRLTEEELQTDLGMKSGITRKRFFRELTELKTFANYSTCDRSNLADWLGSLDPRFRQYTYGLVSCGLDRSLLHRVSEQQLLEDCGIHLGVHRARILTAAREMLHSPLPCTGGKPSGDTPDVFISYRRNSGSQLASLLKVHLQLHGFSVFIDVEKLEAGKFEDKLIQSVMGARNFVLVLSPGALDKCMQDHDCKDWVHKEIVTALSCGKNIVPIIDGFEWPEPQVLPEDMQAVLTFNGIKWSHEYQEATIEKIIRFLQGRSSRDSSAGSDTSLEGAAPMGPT
Mitogen-activated protein kinase 7 (Homo sapiens), sequence (Q13164 whole entry, looked up, the tested form may be a part): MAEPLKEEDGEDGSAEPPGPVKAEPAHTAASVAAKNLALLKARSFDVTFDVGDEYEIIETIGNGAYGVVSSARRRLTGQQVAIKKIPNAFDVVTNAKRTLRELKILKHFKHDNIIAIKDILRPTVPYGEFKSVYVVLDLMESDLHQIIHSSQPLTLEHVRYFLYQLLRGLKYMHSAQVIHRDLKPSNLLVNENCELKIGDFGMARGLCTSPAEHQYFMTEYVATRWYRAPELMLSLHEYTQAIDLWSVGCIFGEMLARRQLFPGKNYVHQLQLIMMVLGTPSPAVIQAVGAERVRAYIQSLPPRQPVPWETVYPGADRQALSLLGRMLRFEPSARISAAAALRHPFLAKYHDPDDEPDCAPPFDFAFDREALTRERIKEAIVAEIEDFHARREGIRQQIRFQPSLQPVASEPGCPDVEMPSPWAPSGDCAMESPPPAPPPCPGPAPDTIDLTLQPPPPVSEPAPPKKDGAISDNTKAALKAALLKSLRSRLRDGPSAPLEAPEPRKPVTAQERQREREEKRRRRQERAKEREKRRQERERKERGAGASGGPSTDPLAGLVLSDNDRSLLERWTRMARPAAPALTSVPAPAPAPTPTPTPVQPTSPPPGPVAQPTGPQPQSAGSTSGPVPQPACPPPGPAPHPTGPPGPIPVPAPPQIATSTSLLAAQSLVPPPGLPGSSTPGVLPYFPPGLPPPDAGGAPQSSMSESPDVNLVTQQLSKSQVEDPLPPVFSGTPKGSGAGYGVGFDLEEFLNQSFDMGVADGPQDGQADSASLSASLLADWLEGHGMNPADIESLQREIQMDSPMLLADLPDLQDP

| SMILES | inhibition [1] [%] | score [2] | rescue above control [3] | cytochrome c release ratio [4] | inhibition of aggregation [5] [%] | glutamate uptake change [6] [%] | aggregation suppression score [7] | fluorescence ratio [8] | inhibition [9] | inhibition [10] | fluorescence ratio [11] | mean signal [12] | remaining NAD [13] | luciferase signal [14] | z-score [15] | log fold change Tl+ flux (R275C/beta2Delta) | log fold change Tl+ flux (R275C/beta4) | log fold change Tl+ flux (R275C/Slo1WT/beta2) | survival [16] |
| --- | --- | --- | --- | --- | --- | --- | --- | --- | --- | --- | --- | --- | --- | --- | --- | --- | --- | --- | --- |
| CC1Cc2ccccc2N1NC(=O)c1ccc(Cl)c(S(N)(=O)=O)c1 (stereo not drawn) | 11.1 | 1.1 | 19 | 0.89 | 85.9 | -15 | 1.3 | 0.31 (active) | 0.45% (inactive) | 1.05% (inactive) | 0.97 (inactive) | 231 (inactive) | 10 nM (inactive) | 56 AU (inactive) | 0.635 (inactive) and 0.155 (inactive) | -0.00869 (inactive) | 0.00861 (inactive) | -0.000687 (inactive) | – |
| CCCc1cc(=O)[nH]c(=S)[nH]1 | -28.5 | 1.06 | -2.2 | 1.02 | 48 | 4.57 | 1.14 | 1.04 (inactive) | -1.36% (inactive) | 0.29% (inactive) | 0.97 (inactive) | 248 (inactive) | 10 nM (inactive) | 88 AU (inactive) | 0.835 (inactive) | -0.0158 (inactive) | -0.0141 (inactive) | 0.0488 (inactive) | 31.3 (inactive) |
| O=C(O)c1cc(=O)c2c(OCC(O)COc3cccc4oc(C(=O)O)cc(=O)c34)cccc2o1 | -4.9 | 1.69 | 9.88 | 0.89 | 65.5 | -4.58 | 1.35 | 1.02 (inactive) | -2.27% (inactive) | 3.34% (inactive) | 1.03 (inactive) | 249 (inactive) | 10 nM (inactive) | 72 AU (inactive) | 0.69 (inactive) and 0.68 (inactive) | -0.0325 (inactive) | -0.125 (inactive) | 0.015 (inactive) | 1.67 (inactive) |
| NNC(=O)c1ccncc1 | -15 | 1.32 | -6.58 | 1.2 | 30.1 | -15.1 | 1.6 | 1.01 (inactive) | -2.27% (inactive) | 3.34% (inactive) | 0.93 (inactive) | 247 (inactive) | 10 nM (inactive) | 36 AU (inactive) | 0.55 (inactive) and 0.315 (inactive) | 0.0339 (inactive) | 0.0039 (inactive) | -0.0323 (inactive) | 30.9 (inactive) |
| O=c1[nH]cnc2[nH]ncc12 | 14.4 | 1.09 | 2.94 | 0.77 | 60.9 | -7.44 | 1.87 | 1.02 (inactive) | -5% (inactive) | -3.53% (inactive) | 0.99 (inactive) | 267 (inactive) | 10 nM (inactive) | 36 AU (inactive) | 0.315 (inactive) and -0.255 (inactive) | 0.0262 (inactive) | 0.0379 (inactive) | 0.0394 (inactive) | – |
